Hit rate of the full screen: of about 94,000 compounds, about 2,100 (2.2%) were called active. For the sample, actives were picked, then their nearest neighbours and some compounds at random. Unmarked numbers belong to inactive results. Cut-off read from the data, not from the text of the source: active = activity change below about -80%; inconclusive = no clear call, values can overlap the other calls; inactive = above that.

The nature of the assay: P. falciparum Dd2 growth inhibitors, primary screen, SYBR Green fluorescence, single dose replicates (AID 1159554). The following applies: 72 h, at 10 µM, stronger effect = lower value.
For `C[C@H](CO)N1C[C@H](C)[C@H](CN(C)C(=O)C2CCC2)Oc2ncc(C#CCc3ccccc3)cc2C1=O`, the activity change was -34.2%.

As for `COc1ccc2c3c([nH]c2c1)[C@@H](CO)N(C(C)=O)CC31CN(C(=O)Nc2ccc(F)cc2)C1`, the activity change is -0.229%.

Consider `Cc1noc(C)c1NC(=O)Nc1ccc2c(c1)CC(=O)N([C@@H](C)CO)C[C@@H](C)[C@H](CN(C)Cc1ccc(Oc3ccccc3)cc1)O2`, for which the activity change is -81.8% (active).

In the case of `COc1ccccc1S(=O)(=O)N[C@@H]1CC[C@@H](CCNC(=O)C2CCCCC2)O[C@@H]1CO`, the activity change is -1.07%.

As to `C[C@@H]1CN([C@@H](C)CO)C(=O)c2cc(NC(=O)Cc3ccccc3)ccc2O[C@@H](C)CCCCO[C@H]1CN(C)C(=O)Nc1cccc2ccccc12`, the activity change was -86.1% (active).

For `CC(C)NC(=O)Nc1ccc2c(c1)C(=O)N([C@@H](C)CO)C[C@@H](C)[C@H](CN(C)Cc1ccc(Cl)c(Cl)c1)OCCCC[C@H](C)O2`, the activity change was -77.6%.

In the case of `C[C@@H]1CN([C@@H](C)CO)C(=O)c2cccc(NC(=O)CCCCCC(=O)Nc3ccccc3N)c2O[C@H]1CN(C)C(=O)Nc1cccc2ccccc12`, the activity change was -86.4% (active).

In the case of `Cn1cnc(CCNC(=O)C[C@H]2CC[C@@H]3[C@H](COC[C@H](O)CN3C(=O)C3CC3)O2)c1`, the activity change is -3%.

For `CC(C)C#Cc1ccc([C@H]2[C@@H](CO)N3C(=O)CN(C(=O)Cc4ccccc4)C[C@H]23)cc1`, the activity change was -68.7%.

As for `C[C@@H]1CN([C@@H](C)CO)S(=O)(=O)c2ccc(C#Cc3ccccc3F)cc2O[C@H]1CN(C)C(=O)c1ccc2c(c1)OCO2`, the activity change was -85.3% (active).

For the compound `C[C@@H]1CN([C@@H](C)CO)C(=O)c2cccc(NC(=O)Nc3ccc(F)cc3)c2O[C@@H]1CN(C)C(=O)Nc1ccccc1`, the activity change is -36.1%.

In the case of `C[C@@H]1CCCCO[C@H](CN(C)S(C)(=O)=O)[C@@H](C)CN([C@H](C)CO)C(=O)c2cc(NC(=O)Nc3ccc4c(c3)OCO4)ccc2O1`, the activity change was 25.2%.

As for `COC(=O)C[C@H]1CC[C@H](NC(=O)Nc2ccc(C(F)(F)F)cc2)[C@H](CO)O1`, the activity change is 21.3%.

Take `COc1ccc(-c2cnc3c(c2)C(=O)N([C@H](C)CO)C[C@@H](C)[C@H](CN(C)C(=O)Cc2ccncc2)O3)cc1`: the activity change is -84.6% (active).

Turning to `C[C@@H]1CCCCO[C@H](CN(C)C(=O)CCC(F)(F)F)[C@H](C)CN([C@@H](C)CO)C(=O)c2cc(NC(=O)CCCCCC(=O)Nc3ccccc3N)ccc2O1`, the activity change is -41%.

Regarding `O=C1CN(S(=O)(=O)c2ccccc2)C[C@H]2[C@H](c3ccc(C#CCc4ccccc4)cc3)[C@@H](CO)N12`, the activity change is -82.9% (active).

Turning to `CCCN1C[C@@H](C)[C@@H](OC)CN(C)C(=O)c2ccc(NC(=O)c3ccc(F)cc3)cc2OC[C@@H]1C`, the activity change is -14.3%.

For `COc1ccc(NC(=O)Nc2ccc3c(c2)C(=O)N([C@@H](C)CO)C[C@H](C)[C@H](CN(C)CC2CCCCC2)O3)cc1`, the activity change is 13.9%.

On to `COc1ccc2c3c([nH]c2c1)[C@H](CO)N(Cc1ccccc1Cl)CC31CN(C(=O)C2CC2)C1`, for which the activity change is -92.3% (active).

As for `COCC(=O)N1CC2(C1)[C@H](c1ccc(-c3cccc(F)c3)cc1)[C@@H](CO)N2C(=O)COC`, the activity change is 11.2%.

For the compound `COc1cccc(CN(C)C[C@H]2OCc3ccccc3-c3c(n(C)c4ccccc34)C(=O)N([C@@H](C)CO)C[C@@H]2C)c1`, the activity change is -62%.

For the compound `O=C(C[C@@H]1C[C@@H]2c3cc(NC(=O)c4ccc5c(c4)OCO5)ccc3O[C@@H]2[C@H](CO)O1)NCCc1ccccc1`, the activity change is -3.19%.

With `O=C(c1cccc(F)c1)N1C[C@H]2[C@@H](c3ccccc31)[C@@H](CO)N2C(=O)Cc1ccccc1`, the activity change was 0.269%.

For the compound `C/C=C/c1ccc([C@@H]2[C@H](CO)N(S(=O)(=O)Cc3ccccc3)C23CN(C(=O)C2CCOCC2)C3)cc1`, the activity change was -52%.

Turning to `CN1C(=O)c2cc(NC(=O)c3cccc(F)c3)ccc2OC[C@H]2O[C@@H](CC(=O)NCc3ccccc3Cl)CC[C@@H]21`, the activity change is -47.4%.

`CC(C)NC(=O)N[C@H]1CC[C@H](CC(=O)N2CCCCC2)O[C@@H]1CO`: the activity change was 36.7%.

As to `COc1ccc(-c2ccc([C@@H]3[C@@H](C#N)N(C(=O)C4CCCCC4)[C@H]3CO)cc2)cc1`, the activity change is -30.1%.

As for `CO[C@H]1CN(C)C(=O)c2cc(NC(=O)Nc3cccc(F)c3)ccc2OC[C@H](C)N(C(C)=O)C[C@H]1C`, the activity change was -27.3%.

Regarding `C[C@H](CO)N1C[C@H](C)[C@@H](CN(C)C(=O)c2ccncc2)Oc2cc(C3=CCCCC3)ccc2S1(=O)=O`, the activity change was -11.8%.

On to `CCC(=O)N1CCC2(CC1)CN(Cc1ccc(Cl)cc1)[C@@H](CO)c1[nH]c3cc(OC)ccc3c12`, for which the activity change was -90.6% (active).

`C[C@@H]1CN([C@@H](C)CO)C(=O)c2cc(NS(=O)(=O)c3cccs3)ccc2O[C@@H](C)CCCCO[C@@H]1CN(C)C(=O)NC1CCCCC1`: the activity change is -14%.

Take `COCC(=O)Nc1ccc2c(c1)OC[C@H](C)N(C)C[C@H](C)[C@@H](OC)CN(C)C2=O`: the activity change was 26.8%.

Turning to `C[C@@H]1CN([C@@H](C)CO)S(=O)(=O)c2ccc(-c3cccc(C#N)c3)cc2O[C@@H]1CN(C)Cc1cccc(F)c1`, the activity change is -39.8%.

Consider `CO[C@H]1CN(C)C(=O)c2cc(NC(=O)c3cnccn3)ccc2OC[C@H](C)N(C(=O)C2CC2)C[C@H]1C`, for which the activity change was -22.3%.

Regarding `CC=Cc1ccc2n(c1=O)C[C@@H]1[C@@H](CO)[C@H](C(=O)NCC)[C@H]2N1CCC(F)(F)F` (mixture of isomers), the activity change was 0.676%.

With `CC(C)NC(=O)Nc1ccc2c(c1)C(=O)N([C@H](C)CO)C[C@H](C)[C@H](CN(C)C(=O)Nc1ccc(C(F)(F)F)cc1)OCCCC[C@@H](C)O2`, the activity change is 1.85%.

As to `CCCNC(=O)N1CC2(CCN(C(=O)C3CC3)CC2)c2c([nH]c3cc(OC)ccc23)[C@H]1CO`, the activity change is -26.2%.

Turning to `COc1ccc(NC(=O)Nc2ccc3c(c2)C(=O)N([C@H](C)CO)C[C@H](C)[C@@H](CN(C)C(=O)Nc2ccc(OC)cc2)OCCCC[C@H](C)O3)cc1`, the activity change was -22.2%.

For the compound `C[C@H](O)C#Cc1ccc2c(c1)O[C@H](CN(C)C(=O)C1CC1)[C@@H](C)CN([C@H](C)CO)S2(=O)=O`, the activity change was 46.3%.

With `C[C@H](CO)N1C[C@H](C)[C@H](CN(C)Cc2ccc(C(=O)Nc3ccccc3N)cc2)Oc2c(NC(=O)Nc3ccccc3)cccc2C1=O`, the activity change was -80.2% (active).

In the case of `COc1ccc(S(=O)(=O)N2CCCCN3[C@@H](CO)[C@@H](c4ccc(C#CCC(C)C)cc4)[C@@H]3C2)cc1`, the activity change is -87.6% (active).

Consider `COc1ccc2c3c(n(C)c2c1)[C@@H](CO)N(C(=O)Nc1cccc(F)c1)CC31CCN(Cc2nccs2)CC1`, for which the activity change was -73.5%.

Consider `C[C@H]1CN([C@@H](C)CO)C(=O)c2c(c3ccccc3n2C)-c2ccccc2CO[C@@H]1CN(C)Cc1ccc2c(c1)OCCN2C`, for which the activity change is -31.4%.

For the compound `COCC(=O)Nc1ccc2c(c1)C(=O)N(C)C[C@@H](OC)[C@@H](C)CN(C(=O)Cc1ccccn1)[C@@H](C)CO2`, the activity change is -33.6%.

Consider `COc1ccc2c3c([nH]c2c1)[C@@H](CO)N(Cc1ccccc1)CC31CCN(Cc2cncnc2)CC1`, for which the activity change is -91.1% (active).

Regarding `COc1ccc(-c2cnc3c(c2)C(=O)N([C@@H](C)CO)C[C@H](C)[C@@H](CN(C)C(=O)C2CC2)O3)cc1`, the activity change was 13.9%.

Take `COc1ccc(S(=O)(=O)N2CCCCN3[C@H](CO)[C@@H](c4ccc(C#CC(C)C)cc4)[C@H]3C2)cc1`: the activity change is -38.8%.

As for `C/C=C/c1ccc([C@@H]2[C@@H](CO)N(CC3CCCC3)C23CN(S(=O)(=O)CC)C3)cc1`, the activity change was -78.3%.

For `CCS(=O)(=O)N1CC(=O)N2[C@H](CO)[C@@H](c3ccc(C#CC4CCCC4)cc3)[C@@H]2C1`, the activity change is -15.8%.

On to `Cc1ccc(-c2ccccc2[C@H]2[C@@H](C#N)N(c3ncc(-c4ccccc4)s3)[C@@H]2CO)cc1`, for which the activity change is -65.2%.

Consider `COc1ccccc1NC(=O)N[C@H]1CC[C@H](CCNC(=O)Cc2ccccn2)O[C@@H]1CO`, for which the activity change is -4.42%.

In the case of `CCC(=O)N1C[C@H]2[C@@H](c3ccccc31)[C@H](CO)N2Cc1ccccc1F`, the activity change was 0.398%.

In the case of `C[C@@H]1CCCCO[C@@H](CN(C)S(C)(=O)=O)[C@H](C)CN([C@@H](C)CO)C(=O)c2cc(NC(=O)Nc3ccc4c(c3)OCO4)ccc2O1`, the activity change is 33.8%.

With `C[C@H](CO)N1C[C@H](C)[C@@H](CN(C)S(C)(=O)=O)OCCCC[C@H](C)Oc2ccc(NC(=O)Nc3ccc(C(F)(F)F)cc3)cc2C1=O`, the activity change was 30.4%.

`C[C@H](CO)N1C[C@H](C)[C@H](CN(C)S(C)(=O)=O)Oc2ncc(C3=CCCC3)cc2C1=O`: the activity change was 25.5%.

Turning to `C[C@H](CO)N1C[C@H](C)[C@@H](CN(C)CC2CCCCC2)Oc2ccc(NS(=O)(=O)c3cccs3)cc2CC1=O`, the activity change is -7.92%.

In the case of `CC(C)(C)[S@@](=O)N1Cc2cc(C(=O)N3CCCCC3)nc(-c3cccc(-c4cccc(C#N)c4)c3)c2[C@H]1CCO`, the activity change was -13.7%.

On to `COc1ccc2c3c([nH]c2c1)[C@H](CO)N(C(=O)c1ccccc1)CC31CCN(S(=O)(=O)c2cccs2)CC1`, for which the activity change is 23.2%.

For `COc1ccc(NC(=O)Nc2cccc3c2O[C@@H](CN(C)C(=O)NC(C)C)[C@H](C)CN([C@H](C)CO)C3=O)cc1`, the activity change is -26.3%.

`CN(C)CC(=O)Nc1ccc2c(c1)[C@@H]1C[C@H](CC(=O)NCc3ccc(-c4ccccc4)cc3)O[C@@H](CO)[C@@H]1O2`: the activity change is -1.93%.

With `COc1ccc(S(=O)(=O)Nc2ccc3c(c2)C(=O)N([C@@H](C)CO)C[C@H](C)[C@@H](CN(C)C(=O)Nc2ccc4c(c2)OCO4)OCCCC[C@@H](C)O3)cc1`, the activity change is -81.3% (active).

Take `CO[C@@H]1CN(C)C(=O)c2cc(NS(=O)(=O)c3ccccc3)ccc2OC[C@@H](C)N(C(=O)NC(C)C)C[C@@H]1C`: the activity change was 20.8%.

For the compound `C[C@@H]1CN([C@@H](C)CO)S(=O)(=O)c2ccc(/C=C/c3ccccc3)cc2O[C@H]1CN(C)Cc1cccnc1`, the activity change was -90.5% (active).

As for `CCC(=O)N1CCC2(CC1)CN(Cc1cccc(Cl)c1)[C@@H](CO)c1c2c2ccc(OC)cc2n1C`, the activity change is -75.9%.

As for `CO[C@H]1CN(C)C(=O)c2ccc(NC(C)=O)cc2OC[C@@H](C)NC[C@H]1C`, the activity change was 19.5%.

Regarding `C[C@@H]1CN([C@H](C)CO)S(=O)(=O)c2ccc(/C=C/c3ccccc3)cc2O[C@@H]1CN(C)Cc1ccccc1`, the activity change is -19.9%.

On to `CNC[C@H]1OCCCC[C@@H](C)Oc2ccc(NC(=O)Nc3ccc(C(F)(F)F)cc3)cc2C(=O)N([C@H](C)CO)C[C@H]1C`, for which the activity change was -82.5% (active).

As for `CCCC(=O)N1CCC2(CC1)CN(C(=O)C1CCCCC1)[C@@H](CO)c1[nH]c3cc(OC)ccc3c12`, the activity change is -78%.

On to `O=C(NC[C@@H]1[C@H](c2ccccc2)[C@H](CO)N1CC1CCCC1)c1cccnc1`, for which the activity change is -5.05%.
